Experimental data taken from PubChem BioAssay (Tox21).
Results filed as inconclusive are left out. Calls of active or inactive are those of the source. Unless noted, the call rests on the fitted dose curve; in most records, active means well fitted curve in the direction sought with a large enough effect in the repeat runs; inconclusive means weak or mixed curves; inactive means no such curve, though single readings can be large; an effect the other way counts as inactive or inconclusive.

Columns and labels:
[1] = qHTS assay to identify small molecule antagonists of the thyroid receptor (TR) signaling pathway (AID 743065); further: nearly all actives have a fitted effect of over 55% in size; further: potency means the concentration at half of the fitted maximal effect
Outline: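 GH3.TRE-Luc rat pituitary cells (two TREs driving luciferase) were dosed with compound, then stimulated with 1 nM T3 (final) for 23.5 h at 37 C. ONE-Glo luminescence was the read-out, with CellTiter-Fluor fluorescence as the cytotoxicity counter-screen.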

[2] = test system: thyroid hormone receptor (rat, GH3 cells); assay: qHTS assay to identify small molecule agonists of the thyroid receptor (TR) signaling pathway (AID 743066; calls by dose curve)
[3] = target: Estrogen receptor (Homo sapiens) (UniProt P03372); assay: qHTS assay to identify small molecule antagonists of the estrogen receptor alpha (ER-alpha) signaling pathway (AID 743069; active means well fitted curve in the direction sought with a large enough effect in the signal ratio in the repeat runs, not every such curve was filed as active; the % refers to the signal ratio; further: potency means the concentration at half of the fitted maximal effect)
Estrogen receptor (Homo sapiens), sequence (P03372 whole entry, looked up): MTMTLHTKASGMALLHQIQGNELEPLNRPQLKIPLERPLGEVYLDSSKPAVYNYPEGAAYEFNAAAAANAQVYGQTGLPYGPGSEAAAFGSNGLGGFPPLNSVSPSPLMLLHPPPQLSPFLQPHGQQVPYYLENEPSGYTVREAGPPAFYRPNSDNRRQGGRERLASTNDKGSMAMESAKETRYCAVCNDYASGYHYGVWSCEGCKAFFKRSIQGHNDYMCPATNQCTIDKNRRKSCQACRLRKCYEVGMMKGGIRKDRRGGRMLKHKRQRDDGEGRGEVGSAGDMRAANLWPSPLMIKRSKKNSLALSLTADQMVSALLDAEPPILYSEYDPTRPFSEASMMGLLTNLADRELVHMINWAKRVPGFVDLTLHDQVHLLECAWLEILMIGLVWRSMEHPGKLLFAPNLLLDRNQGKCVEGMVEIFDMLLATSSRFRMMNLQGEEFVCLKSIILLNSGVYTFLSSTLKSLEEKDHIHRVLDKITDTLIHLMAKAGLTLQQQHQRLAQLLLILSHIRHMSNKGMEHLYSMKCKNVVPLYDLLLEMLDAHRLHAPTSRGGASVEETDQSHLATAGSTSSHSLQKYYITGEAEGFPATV
Outline: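 In this cell-based reporter format, GripTite HEK293 cells harbouring ER-alpha-UAS-bla were grown overnight with 2% charcoal-stripped FBS, dosed with DMSO-dissolved compounds, then challenged with 17beta-estradiol. After 18 hr at 37C, beta-lactamase activity was detected by FRET fluorescence.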

[4] = qHTS assay to identify small molecule antagonists of the estrogen receptor alpha (ER-alpha) signaling pathway - cell viability counter screen (AID 743074; calls by dose curve; further: nearly all actives have a fitted effect of over 45% in size)
[5] = target: Estrogen receptor (Homo sapiens) (UniProt P03372); assay: qHTS assay to identify small molecule agonists of the estrogen receptor alpha (ER-alpha) signaling pathway (AID 743075; calls by dose curve)
[6] = target: Estrogen receptor (Homo sapiens) (UniProt P03372); assay: qHTS assay to identify small molecule agonists of the estrogen receptor alpha (ER-alpha) signaling pathway using the BG1 cell line (AID 743079); conditions: BG1Luc4E2 cells, ERE-luciferase agonist, 22 h; activation: at 70.3 µM (top of the series); further: nearly all actives have a fitted effect of over 20% in size
[7] = qHTS assay to identify small molecule antagonists of the estrogen receptor alpha (ER-alpha) signaling pathway using the BG1 cell line (AID 743080; calls by dose curve;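 further: BG1 cells stimulated with 17beta-estradiol alongside compound; nearly all actives have a fitted effect of over 25% in size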)
Outline: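 BG1Luc4E2, endogenous ER-alpha, 4xERE-luc; 5 d charcoal-stripped FBS, phenol red free; 24 h plating; cpd + 17beta-estradiol 21.5 h, 37 C/5% CO2; CellTiter-Fluor viability 30 min, then ONE-Glo luciferase 30 min RT.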

[8] = qHTS assay to identify small molecule antagonists of the estrogen receptor alpha (ER-alpha) signaling pathway using the BG1 cell line - cell viability counter screen (AID 743081);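 further: compound given together with 17beta-estradiol as the ER stimulus; nearly all actives have a fitted effect of over 45% in size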
[9] = target: Aromatase (Homo sapiens) (UniProt P11511); assay: qHTS assay to identify aromatase inhibitors (AID 743083); further: nearly all actives have a fitted effect of over 55% in size
Aromatase (Homo sapiens), sequence (P11511 whole entry, looked up): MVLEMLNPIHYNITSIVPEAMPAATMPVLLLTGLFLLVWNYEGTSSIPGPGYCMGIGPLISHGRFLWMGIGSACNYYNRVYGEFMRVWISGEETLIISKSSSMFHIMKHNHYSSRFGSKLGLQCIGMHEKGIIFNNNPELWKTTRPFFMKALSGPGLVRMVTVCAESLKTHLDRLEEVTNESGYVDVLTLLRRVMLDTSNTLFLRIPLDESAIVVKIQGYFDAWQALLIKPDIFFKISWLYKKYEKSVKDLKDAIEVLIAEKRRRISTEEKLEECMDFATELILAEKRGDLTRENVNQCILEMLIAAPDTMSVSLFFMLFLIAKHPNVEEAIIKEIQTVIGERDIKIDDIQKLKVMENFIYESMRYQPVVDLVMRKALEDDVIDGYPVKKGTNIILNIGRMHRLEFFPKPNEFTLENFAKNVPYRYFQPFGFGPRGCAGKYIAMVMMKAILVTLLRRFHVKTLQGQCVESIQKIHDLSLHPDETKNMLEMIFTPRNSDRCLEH

[10] = qHTS assay to identify aromatase inhibitors - cell viability counter screen (AID 743084);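 further: cells stimulated with testosterone during compound exposure; nearly all actives have a fitted effect of over 55% in size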
[11] = qHTS assay to identify small molecule that activate the aryl hydrocarbon receptor (AhR) signaling pathway - cell viability counter screen (AID 743086);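 further: HepG2 liver cells carrying the AhR DRE luciferase reporter; nearly all actives have a fitted effect of over 45% in size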
Outline: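 HepG2-AhR-luc (HG2L7.5c1) cells, 4000/well, treated 24 h at 37 C with compound; viability measured as CellTiter-Fluor fluorescence after 30 min in the same wells as the luciferase read.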

[12] = target: Peroxisome proliferator-activated receptor gamma (Homo sapiens) (UniProt P37231); assay: qHTS assay to identify small molecule agonists of the peroxisome proliferator-activated receptor gamma (PPARg) signaling pathway (AID 743094; active means well fitted activation curve with a large enough effect in the signal ratio in the repeat runs, not every such curve was filed as active; the % refers to the signal ratio)
Peroxisome proliferator-activated receptor gamma (Homo sapiens), sequence (P37231 whole entry, looked up): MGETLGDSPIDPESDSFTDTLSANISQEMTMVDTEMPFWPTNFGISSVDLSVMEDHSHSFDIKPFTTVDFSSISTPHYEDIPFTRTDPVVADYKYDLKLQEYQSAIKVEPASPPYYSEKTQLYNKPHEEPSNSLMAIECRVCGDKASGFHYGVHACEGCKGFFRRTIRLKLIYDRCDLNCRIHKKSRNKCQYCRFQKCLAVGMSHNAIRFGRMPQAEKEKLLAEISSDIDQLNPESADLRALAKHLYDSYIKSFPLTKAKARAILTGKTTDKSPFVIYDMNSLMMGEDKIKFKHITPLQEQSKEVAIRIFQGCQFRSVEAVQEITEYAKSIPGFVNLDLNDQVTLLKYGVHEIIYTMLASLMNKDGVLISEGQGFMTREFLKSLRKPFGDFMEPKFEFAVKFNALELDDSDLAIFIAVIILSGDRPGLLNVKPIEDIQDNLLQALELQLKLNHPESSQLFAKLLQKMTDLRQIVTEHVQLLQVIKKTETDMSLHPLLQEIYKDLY
Outline: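 HEK293H PPARg-bla cells, 5 h settle at 37C/5% CO2; compound (DMSO) 17 h, 37C; B/G FRET substrate 1 h RT; fluorescence intensity read-out. qHTS format.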

[13] = qHTS assay for small molecule agonists of the antioxidant response element (ARE) signaling pathway (AID 743202; active means well fitted activation curve with a large enough effect in the signal ratio in the repeat runs, not every such curve was filed as active; the % refers to the signal ratio; further: potency means the concentration at half of the fitted maximal effect)
Outline: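 HepG2 ARE-bla cells; 16 h treatment at 37 C; FRET-based beta-lactamase fluorescence read after 2 h substrate incubation at room temperature.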

[14] = qHTS assay for small molecule agonists of the antioxidant response element (ARE) signaling pathway - cell viability counter screen (AID 743203; calls by dose curve; further: nearly all actives have a fitted effect of over 55% in size)
Outline: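 Luminescence read-out (CellTiter-Glo, 30 min at room temperature) measured cell viability in the same wells as the ARE beta-lactamase reporter. HepG2 ARE-bla cells were treated with compounds for 16 hrs at 37C/5% CO2.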

[15] = qHTS assay for small molecule activators of the heat shock response signaling pathway - cell viability counter screen (AID 743209); further: nearly all actives have a fitted effect of over 50% in size
Outline: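 HSE-bla HeLa; 1500 cells/well; overnight 37 C, 5% CO2; compound 5 h 37 C; LiveBLAzer B/G substrate 2.5 h RT; CellTiter-Glo 30 min RT; luminescence.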

[16] = qHTS assay for small molecule activators of the heat shock response signaling pathway (AID 743210; active means well fitted activation curve with a large enough effect in the signal ratio in the repeat runs, with a control signal flat, not every such curve was filed as active; the % refers to the signal ratio;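 further: HeLa cells with beta-lactamase reporter driven by heat shock elements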)
Outline: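 Following overnight attachment, HSE-bla HeLa cells received test compounds for 5 h at 37 C; beta-lactamase activity was then detected via FRET substrate fluorescence.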

[17] = qHTS assay to identify small molecule antagonists of the thyroid receptor (TR) signaling pathway - cell viability counter screen (AID 743064); further: nearly all actives have a fitted effect of over 50% in size
Outline: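 GH3.TRE-Luc cells, 4 h pre-plating; cpd + T3 1 nM final; 37 °C 23.5 h; CellTiter-Fluor 30 min; fluorescence read.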

[18] = target: Aryl hydrocarbon receptor (Homo sapiens) (UniProt P35869); assay: qHTS assay to identify small molecule that activate the aryl hydrocarbon receptor (AhR) signaling pathway (AID 743085); further: nearly all actives have a fitted effect of over 15% in size; further: potency means the concentration at half of the fitted maximal effect;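 on activation: HG2L7.5c1 human HepG2 liver cells with stably integrated DRE-driven firefly reporter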
Aryl hydrocarbon receptor (Homo sapiens), sequence (P35869 whole entry, looked up): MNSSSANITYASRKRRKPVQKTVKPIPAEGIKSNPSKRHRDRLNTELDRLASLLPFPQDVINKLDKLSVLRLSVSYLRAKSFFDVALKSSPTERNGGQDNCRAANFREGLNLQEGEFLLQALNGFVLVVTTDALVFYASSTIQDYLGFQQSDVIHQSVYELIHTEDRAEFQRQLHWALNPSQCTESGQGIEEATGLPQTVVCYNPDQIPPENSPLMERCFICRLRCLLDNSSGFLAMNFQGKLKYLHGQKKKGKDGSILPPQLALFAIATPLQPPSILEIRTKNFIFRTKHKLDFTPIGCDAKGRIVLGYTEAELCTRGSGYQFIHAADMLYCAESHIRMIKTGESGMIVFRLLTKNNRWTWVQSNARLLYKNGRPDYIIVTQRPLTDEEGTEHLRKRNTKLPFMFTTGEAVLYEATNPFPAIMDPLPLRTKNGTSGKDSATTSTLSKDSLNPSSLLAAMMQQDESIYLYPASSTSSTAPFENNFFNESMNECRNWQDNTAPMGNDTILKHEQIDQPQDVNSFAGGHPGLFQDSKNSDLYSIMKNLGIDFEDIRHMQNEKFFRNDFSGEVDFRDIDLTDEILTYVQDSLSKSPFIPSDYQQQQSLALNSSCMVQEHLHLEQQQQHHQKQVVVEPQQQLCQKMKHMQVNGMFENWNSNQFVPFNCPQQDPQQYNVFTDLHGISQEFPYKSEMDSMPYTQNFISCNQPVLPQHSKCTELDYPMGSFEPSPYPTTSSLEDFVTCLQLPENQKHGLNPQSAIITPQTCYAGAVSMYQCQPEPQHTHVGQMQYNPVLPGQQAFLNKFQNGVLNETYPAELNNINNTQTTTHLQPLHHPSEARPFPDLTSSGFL
Outline: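 Luminescence read-out: ONE-Glo reagent, 30 min at room temperature, in HG2L7.5c1 HepG2 reporter cells treated 24 h at 37C. Viability was measured beforehand by CellTiter-Fluor fluorescence after 30 min at 37C.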

[19] = target: Peroxisome proliferator-activated receptor gamma (Homo sapiens) (UniProt P37231); assay: qHTS assay to identify small molecule antagonists of the peroxisome proliferator-activated receptor gamma (PPARg) signaling pathway (AID 743191; calls by dose curve; further: nearly all actives have a fitted effect of over 30% in size)
Outline: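 GeneBLAzer PPARg UAS-bla HEK293H cells, 5 h post-plating, exposed to compounds 17 h at 37C. LiveBLAzer B/G FRET substrate added for 1 h at room temperature; beta-lactamase reporter read by fluorescence intensity.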

[20] = qHTS assay to identify small molecule antagonists of the peroxisome proliferator-activated receptor gamma (PPARg) signaling pathway - cell viability counter screen (AID 743194); further: nearly all actives have a fitted effect of over 55% in size
Outline: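 Cytotoxicity counter screen in PPARg-bla HEK293H cells, same wells as reporter assay. Compounds plus 50 nM rosiglitazone (final) for 17 h at 37 C, then viability read by CellTiter-Glo luminescence.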

Measured: Potency

c1ccc2sc(SN(C3CCCCC3)C3CCCCC3)nc2c1
active: [1] 21.4 µM | [13] 30.3 µM
not listed: [17] | [18] | [19] | [20]
inactive: all other assays above

Oc1c(I)cc(I)c2cccnc12
active: [3] 6.01 µM [cytotoxic]
not listed: [1] | [2] | [4] | [7] | [13] | [18] | [19] | [20]
inactive: all other assays above

O=C(/C=C/c1ccc(O)c(O)c1)O[C@@H]1C[C@@](OC(=O)/C=C/c2ccc(O)c(O)c2)(C(=O)O)C[C@@H](O)[C@@H]1O
not listed: [3] | [13] | [14] | [17]
inactive: all other assays above

CCCCCC#CC(=O)OC
not listed: [13] | [17] | [19]
inactive: all other assays above

Nc1cccc2c1CN(C1CCC(=O)NC1=O)C2=O (stereo not given)
not listed: [13] | [17]
inactive: all other assays above

CC(O)c1ccccc1 (stereo not given)
not listed: [17]
inactive: all other assays above

Cc1cccc(O)c1N
active: [18] 27.6 µM
not listed: [1] | [3] | [5] | [6] | [7] | [12] | [13] | [19]
inactive: all other assays above
